The campaign covered roughly 65,000 compounds. About 2,100 (3.2%) showed an effect of 50% or more. The median lay at about -52%. The sample as a whole holds a higher share of strong results than the screen did.
What follows are molecules tested on Plasmodium falciparum (assay: Screen against P. falciparum Asexual Blood Stage (ABS), at 5uM). Details: tested at 5 uM.
Format: functional, Dd2
`COc1ccccc1C(O)CNCc1c(C(C)C)nn(C)c1N(C)C` (stereo not drawn) gave an INHIBITION of 6.24%. `COc1cc(CNC(C)c2cccc(Cl)c2)cc(OC)c1OC` (stereo not drawn) showed an INHIBITION of 63.5%. `Cc1nn(C)c(N(C)C)c1CNCC(O)COc1cccc(F)c1` (stereo not drawn) was tested, and the INHIBITION was -0.711%. `Cc1cc(-c2cnc(N3CCSCC3)nc2C(C)C)on1` gave an INHIBITION of 63.8%. Work on `CC(=O)N1CCc2[nH]nc(C(=O)N3CCOCC3)c2C1` yielded an INHIBITION of -75.4%. Work on `c1cncc(OC2CCN(CCn3cc4ccccc4n3)CC2)c1` yielded an INHIBITION of -47.4%. In the case of `CC(O)CN1CCc2[nH]nc(C(c3ccccc3)c3ccccc3)c2C1` (stereo not drawn), the INHIBITION is reported as 42.3%. For `COC[C@]1(O)CCN(c2cc(C3CC3)ncn2)CC1(C)C`, the INHIBITION was -106%. Work on `CCc1nc(CC(=O)N2CCn3c(nnc3C(C)C)C2)cs1` yielded an INHIBITION of -56.3%. Molecule `CCCn1ncc(-c2ccnc(N[C@@H]3C[C@H]4CC[C@@H]3C4)n2)c1C` has an INHIBITION of -34.5%. For `Cn1cccc1CN1CCc2ncnc(-c3cccnc3)c2CC1`, the INHIBITION was 0.898%. Molecule `O=C1CC2(CCNCC2)C(=O)N1Cc1ccc(F)cc1` has an INHIBITION of -53.4%. Molecule `O=C(NC1CC1)[C@@H]1CCO[C@@H]2CCN(Cc3ccsc3)C[C@H]21` has an INHIBITION of -48.8%. Work on `Cn1ccc(NC(=O)CN2C[C@@H]3CC[C@H]2CN(Cc2ccccn2)C3)n1` yielded an INHIBITION of -21.7%. `Cc1nn(C)c(C)c1C1CCCN1C(=O)c1ccc2nnc(C)n2c1` (stereo not drawn) showed an INHIBITION of -60.9%. `CN(C)CC1(O)CCCN(C(=O)CCn2cc(Cl)cn2)C1` (stereo not drawn) gave an INHIBITION of -101%. `O=S(=O)(c1ccccc1)N1CCC2(CCCN2CC2CCCC2)C1` (stereo not drawn) gave an INHIBITION of 48%. Work on `COc1cc(CNc2cc(-c3nncn3C)ccn2)cc(OC)c1OC` yielded an INHIBITION of -52.4%. Work on `FC(F)c1nnc2ccc(N3CCC4(CCCCC4)C3)nn12` yielded an INHIBITION of 61.4%. For `Cc1nnc2n1CCN(C(=O)C(C)Oc1ccc(C#N)cc1)C2` (stereo not drawn), the INHIBITION was -140%. Molecule `CC(O)CN1CCC(CNCc2cccc(C(=O)N(C)C)c2)CC1` (stereo not drawn) has an INHIBITION of -81.9%. For `COc1cc(C(=O)NS(=O)(=O)c2cncc(Br)c2)ccc1C`, the INHIBITION was -28.1%. `O=C(NCC1CC1)Nc1ccc(OCC(F)(F)F)nc1` was tested, and the INHIBITION was 52.7%. Molecule `Cc1cc(F)ccc1-c1ccccc1CC1CNCCNC1=O` (stereo not drawn) has an INHIBITION of 49.3%. In the case of `O=C(c1ccc2[nH]ccc2c1)N1CCn2cc(CN3CCCC3)nc2C1`, the INHIBITION is reported as -38.2%. Work on `O=C(C1CCC1)N1CCN(Cc2ccsc2)[C@H]2CS(=O)(=O)C[C@H]21` yielded an INHIBITION of -87.7%. `CN(C)C(=O)CN1C[C@H]2CC[C@@H](C1)N(C/C=C/c1ccc(F)cc1)C2` showed an INHIBITION of 43.5%. In the case of `O=C(c1cccnc1SCc1ccccc1)N1CCOCC1`, the INHIBITION is reported as -36.4%. Work on `COCCN1CCN(Cc2csc(-c3cnn(C)c3)n2)CC1` yielded an INHIBITION of -30.6%. `CCc1csc(CNc2cc(C)nc(-c3cccnc3)n2)n1` gave an INHIBITION of 4.15%. Molecule `CCN(CC)CCn1cnc(-c2ccccc2)c1-c1cnn(CC)c1` has an INHIBITION of 20.8%. `CCOCCN1C[C@H](c2cccc(OC)c2)[C@@H](N)C1` gave an INHIBITION of -3.38%. `OC(CNC1CCOCC1)c1ccc(Cl)c(F)c1` (stereo not drawn) gave an INHIBITION of 50.9%. With `CS(=O)(=O)N1Cc2ccnn2CC(C(=O)NCc2cccnc2)C1` (stereo not drawn) the INHIBITION was -95.4%. Work on `O=C1N(Cc2cccc(F)c2F)CCCC1(O)CNC1CCCC1` (stereo not drawn) yielded an INHIBITION of 60.2%. Work on `CC(C)CN1C(=O)CCC12CCC(NC(=O)NCc1cccnc1)CC2` (stereo not drawn) yielded an INHIBITION of -167%. In the case of `COc1cccc(CNCCc2cc(F)cc3c2OCOC3)c1`, the INHIBITION is reported as 19.8%. With `COCCN(Cc1cnn(C)c1)c1nc2c(s1)c(C)nn2C` the INHIBITION was -50.7%. `CN(C)C1Cc2ccccc2N(S(=O)(=O)c2ccc(C#N)cc2)C1` (stereo not drawn) was tested, and the INHIBITION was 49.9%. With `CNC(=O)NC(=O)CN1CCC(c2cccc(F)c2)C1` (stereo not drawn) the INHIBITION was -92.5%. Work on `CCN1CCn2c(C)cnc2C12CCN(C(=O)N(C)C)CC2` yielded an INHIBITION of 53%. In the case of `Cc1cc(F)ccc1CN1CCCC(O)(CN2CCCC2)C1` (stereo not drawn), the INHIBITION is reported as 66.7%. `CC(=O)Cn1c(C)cc(=O)c2cc(F)ccc21` was tested, and the INHIBITION was -152%. In the case of `CN(Cc1cnn(C)c1)C1CCCN(Cc2noc(C3CC3)n2)C1` (stereo not drawn), the INHIBITION is reported as -39.7%. In the case of `CN1CCC2(CC1)CN(C(=O)c1cccnc1)c1ccc(Cl)cc12`, the INHIBITION is reported as 57.5%. With `CN(C[C@@H]1CCC[C@@H]2CN(c3ncccn3)C[C@@H]21)C1CC1` the INHIBITION was 17.5%. Molecule `CCN(CC)CCn1cnc(-c2ccccc2)c1-c1ncc[nH]1` has an INHIBITION of -46.8%. For `Cc1cccc(C2(CNC(=O)CO)CCCC2)c1`, the INHIBITION was -108%. Molecule `CCc1cnc2c(c1Nc1ccc(C)c(F)c1)c(=O)n(C)c(=O)n2C` has an INHIBITION of 41.1%. `O=C(C1CCCC1)N1CCC(C2CCN(Cc3ccc(Cl)cc3)C2)CC1` (stereo not drawn) was tested, and the INHIBITION was 64.3%. In the case of `O=C1Nc2ccccc2C1C1CCN(C(=O)C2CC2)CC1` (stereo not drawn), the INHIBITION is reported as -87.8%. Work on `COc1ccc(C[C@H]2CN(C(=O)C3CC3)CC[C@H]2OC)cc1` yielded an INHIBITION of 35.6%. `Cc1cnn(CC2CCCN2Cc2nnc(C3CC3)n2C)c1` (stereo not drawn) gave an INHIBITION of -100%. `CCOc1ccc(N(C)Cc2nc(C)c(C)o2)cc1` was tested, and the INHIBITION was 43.9%. Work on `COc1cc(C)ccc1S(=O)(=O)N[C@H]1CN(C(C)=O)C[C@@H]1C1CC1` yielded an INHIBITION of -120%. `CCCS(=O)(=O)NCc1nc(C)cc(N2CCCC2)n1` showed an INHIBITION of -76.8%. Molecule `CC(C)N1[C@H](CN2CCCC2)C[C@@H]2CN(Cc3cnn(C)c3)CC[C@@H]21` has an INHIBITION of -20.1%. `Cn1cc(N2C(=O)CC[C@@H]3[C@H]2CCN3C(=O)c2cscn2)cn1` was tested, and the INHIBITION was -22.8%. `COCC1CN(C(=O)Cc2ccccn2)Cc2ncnn2C1` (stereo not drawn) was tested, and the INHIBITION was -70.5%. With `CCN(CC)C(=O)CN1CCC2(C=Cc3cc(Cl)c(C)cc3O2)CC1` the INHIBITION was 49.3%. `CS(=O)(=O)NCc1cc(=O)n2c(n1)CN(Cc1ccco1)CCC2` gave an INHIBITION of -15.8%. Work on `Cc1nc(CN2CCC3(CC2)CC(=O)N(C)c2ccccc23)cs1` yielded an INHIBITION of -87.3%. `COc1ccc(CNCC2CNc3cc(C)nn3C2)cn1` (stereo not drawn) gave an INHIBITION of -171%. `CC(=O)N1CC[C@@]2(O)CCCC[C@H]2[C@@H]1c1ccc2c(c1)OCO2` showed an INHIBITION of -87.3%. Molecule `COCC(=O)NCc1cnc(C)nc1-c1cn(C)c2ccc(OC)cc12` has an INHIBITION of -88.7%. In the case of `N[C@@H]1CC[C@@H]1NC(=O)c1ccccc1OC(F)(F)C(F)F`, the INHIBITION is reported as 42.2%. `O=C1NCCN1C1CCN(Cc2nc(-c3ccsc3)no2)CC1` showed an INHIBITION of -14.4%. In the case of `CNC(=O)CC1CC2(CCN(c3ncccn3)CC2)c2ccccc21` (stereo not drawn), the INHIBITION is reported as -87%. `CCOCCOC(C)C(=O)NCc1cn2cc(Cl)ccc2n1` (stereo not drawn) gave an INHIBITION of -73.4%. Work on `Cc1ccsc1-c1cccc(-c2ccn(CC3CCNC3)n2)c1` (stereo not drawn) yielded an INHIBITION of 61.7%. `Cn1nc2c(cc1=O)CN(Cc1coc(-c3ccccc3)n1)CC2` gave an INHIBITION of -138%. `Cc1ccc2c(c1)C(NC1CCN(C)CC1)CCCO2` (stereo not drawn) was tested, and the INHIBITION was 66.8%. For `COc1ccc(-n2cc(CCO)cn2)cc1C`, the INHIBITION was -136%. `Fc1cccc(CN2C[C@@H]3COC[C@]3(COCc3ccncc3)C2)c1` was tested, and the INHIBITION was -28.5%. `Cn1cnc2c1C(COCc1cccnc1)N(Cc1ccccc1)CC2` (stereo not drawn) gave an INHIBITION of 23.7%. Work on `CC(C)c1nnc2n1CCN(Cc1ncc(-c3ccccc3)o1)C2` yielded an INHIBITION of 62%. In the case of `CNc1ccc(CC2CCCN(Cc3c[nH]cn3)C2)nn1` (stereo not drawn), the INHIBITION is reported as -105%. For `Cc1nc(Cc2ccccc2)nc2sc(C(=O)O)c(C)c12`, the INHIBITION was -62.8%. `CCc1ccsc1C(=O)N1CCN(CCN2C(=O)CCC2=O)CC1` was tested, and the INHIBITION was -170%. In the case of `CC(C)(C)CN1CCCC12CCN(S(=O)(=O)c1ccccc1)C2` (stereo not drawn), the INHIBITION is reported as 32.5%. Work on `COc1ccc(NC2CCc3c2[nH]c(=O)n(C2CCCCC2)c3=O)cc1` (stereo not drawn) yielded an INHIBITION of -98.2%. `CC(C)NC(=O)C1CN(C(=O)N(C)C)CC12CCOCC2` (stereo not drawn) showed an INHIBITION of -145%. `COCC(=O)N1CCC2(COCc3cnc(N4CCOCC4)nc32)C1` (stereo not drawn) gave an INHIBITION of -38%. For `CNC(=O)c1ccc(CN2CCN(C3=NCC(C)(C)S3)CC2)cc1`, the INHIBITION was -92%. For `Cc1cc(NC(=O)CCn2nc(C)c3ccccc32)n(C(C)C)n1`, the INHIBITION was -75.1%. Molecule `c1ccc(CC2(CNCc3ncc[nH]3)CCC2)cc1` has an INHIBITION of 45.2%. Molecule `Cc1ncc(CNC(=O)CCOc2ccccc2)c(C2CCCN2C)n1` (stereo not drawn) has an INHIBITION of -57%. Work on `CN(CCc1ccncc1)Cc1nccn1Cc1ccccc1` yielded an INHIBITION of 42.2%. With `Cc1cc(-c2cnc(N3CCN(C)CC3)nc2-c2ccc(C)s2)on1` the INHIBITION was -24%. `COc1ccc(CNC(C)c2cccc(Br)c2)c(OC)c1OC` (stereo not drawn) was tested, and the INHIBITION was 67.1%. For `CC(C)(C)n1ncc2c1CCCC2NCc1cccc2c1OCCO2` (stereo not drawn), the INHIBITION was 61.5%. In the case of `Cc1nc(C2(O)CCCNCC2)sc1CCOc1ccc(Cl)cc1` (stereo not drawn), the INHIBITION is reported as 61%. With `CC1N(c2cnn(C)c2)C(=O)COC12CCN(c1ncccn1)CC2` (stereo not drawn) the INHIBITION was -127%. In the case of `CN1CCNCC(Cc2cnc3ccccc3c2)C1` (stereo not drawn), the INHIBITION is reported as -67.9%. `CCN(Cc1ccco1)C(=O)C1=NN(c2ccccc2)C(=O)CN1` was tested, and the INHIBITION was 60.6%. For `CN1CCC(c2cccc(Cc3ccc(C(F)(F)F)cc3)n2)CC1`, the INHIBITION was 52.5%. Molecule `CN1CCC(N(Cc2ccco2)S(=O)(=O)c2ccc(Cl)cc2)CC1` has an INHIBITION of 56.8%. With `Fc1ccc(-c2cnc(CN3CCn4c(nnc4C4CC4)C3)o2)cc1` the INHIBITION was 53.1%. `O=C(C1CCC2(CCN(c3nncs3)CC2)CO1)N1CCCC1` (stereo not drawn) showed an INHIBITION of 13.3%. Work on `O=C(CN1CCCC1Cn1cncn1)Nc1ccc(Cl)cn1` (stereo not drawn) yielded an INHIBITION of -112%. `CC(C)CNC(=O)c1c(-n2cnnn2)sc2c1CCCC2` was tested, and the INHIBITION was -47.3%. In the case of `O=C(CN1CCCC(Cn2cncn2)C1)NCCCc1ccccc1` (stereo not drawn), the INHIBITION is reported as -62.6%. With `COCCN1C[C@@H]2[C@@H](OC)CCN(Cc3ccsc3)[C@@H]2C1` the INHIBITION was 66.7%.

From ChEMBL document CHEMBL4513216, “Probing the Open Global Health Chemical Diversity Library for Multistage-Active Starting Points for Next-Generation Antimalarials” (ACS Infect Dis, 2020)
